Experiments:
Test in all cases: PBM binding z-score (relative to random genomic background probes); higher = stronger binding; sequences stand for … in GC…GCGATTGACAGCGTAGAATGAAGG
[1] = tested on: FXR:RXRa (NR concentration 270 nM, RXRa partner concentration 90 nM)
Method in brief: (§1)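 Antibodies against each partner of ligand-free nuclear receptor dimers (one per run) detected binding on custom Agilent 4×180K protein-binding microarrays after 1 h incubation. The double-stranded probes had 34-nt variable regions carrying direct-repeat seeds, single-nucleotide variants, half-site ablations and random human genomic background sequences. Binding z-scores, from regression-normalized fluorescence, use the random background probes as reference.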

[2] = tested on: LXRa homodimer (NR concentration 270 nM)
Method in brief: as §1

[3] = tested on: LXRb homodimer (NR concentration 270 nM)
Method in brief: as §1

[4] = tested on: PPARa:RXRa (NR concentration 270 nM, RXRa partner concentration 90 nM)
Method in brief: as §1

[5] = tested on: PPARg:RXRa (NR concentration 180 nM, RXRa partner concentration 90 nM)
Method in brief: as §1

[6] = tested on: PPARg:RXRa 270nM:90nM, anti-RXR (NR concentration 270 nM, RXRa partner concentration 90 nM)
Method in brief: as §1

[7] = tested on: PPARg:RXRa 30nM:10nM, anti-RXR (NR concentration 30 nM, RXRa partner concentration 10 nM)
Method in brief: as §1

[8] = tested on: PPARg:RXRa 90nM:30nM, anti-RXR (NR concentration 90 nM, RXRa partner concentration 30 nM)
Method in brief: as §1

[9] = tested on: PPARg:RXRa DBDmut IVT, anti-RXR (DBD mutation: RXRa K156A/R161A, NR concentration 270 nM, RXRa partner concentration 90 nM)
Method in brief: as §1

[10] = tested on: PPARg:RXRa IVT, anti-PPARg (NR concentration 270 nM, RXRa partner concentration 90 nM)
Method in brief: as §1

[11] = tested on: PPARg DBDmut:RXRa IVT, anti-PPARg (DBD mutation: PPARg1 K132A/R137A, NR concentration 270 nM, RXRa partner concentration 90 nM)
Method in brief: as §1

[12] = tested on: PPARg DBDmut IVT, anti-PPARg (DBD mutation: PPARg1 K132A/R137A, NR concentration 270 nM)
Method in brief: as §1

[13] = tested on: PPARg homodimer (NR concentration 180 nM)
Method in brief: as §1

[14] = tested on: PXR:RXRa (NR concentration 270 nM, RXRa partner concentration 90 nM)
Method in brief: as §1

[15] = tested on: PXR homodimer (NR concentration 270 nM)
Method in brief: as §1

[16] = tested on: RARa:RXR (NR concentration 270 nM, RXRa partner concentration 90 nM)
Method in brief: as §1

[17] = tested on: RARa homodimer (NR concentration 270 nM)
Method in brief: as §1

[18] = tested on: RARb:RXRa (NR concentration 270 nM, RXRa partner concentration 90 nM)
Method in brief: as §1

[19] = tested on: RARb homodimer (NR concentration 270 nM)
Method in brief: as §1

Sequence	PBM binding z-score [1]	PBM binding z-score [2]	PBM binding z-score [3]	PBM binding z-score [4]	PBM binding z-score [5]	PBM binding z-score [6]	PBM binding z-score [7]	PBM binding z-score [8]	PBM binding z-score [9]	PBM binding z-score [10]	PBM binding z-score [11]	PBM binding z-score [12]	PBM binding z-score [13]	PBM binding z-score [14]	PBM binding z-score [15]	PBM binding z-score [16]	PBM binding z-score [17]	PBM binding z-score [18]	PBM binding z-score [19]
ATCGAAAGGTCGAAGGTGAGCATACCCACCCGAA	4.19	0.288	0.758	5.01	5.08	5.08	2.36	4.36	0.147	2.39	0.377	0.499	1.46	3.16	0.092	4.44	0.708	3.86	3.01
ATATGTAGGTTAACTGGGGTCATTCAGACTAGGC	5.59	5.57	1.43	5.96	7.58	6.61	4.49	6.42	7.59	7.34	1.81	2.42	1.95	–	5.25	5.93	1.61	3.55	4.28
CCTACGGGGCCACGAAAGGTCATTGATTCAGTGA	4.71	4.26	0.262	–	2.82	3.88	1.18	2.46	1.57	2.93	-0.766	-1.47	3.09	6.2	2.54	5.88	0.351	4.55	5.16
CCTACTGGACCAAGGTCATTGATCAGTCAAAGCA	3.24	1.96	0.618	3.97	2.11	2.77	0.593	1.95	2.03	2.23	0.0744	0.144	2.59	3.88	1.96	3.91	0.91	3.23	3.4
CCTACTGGGCCACGAAAGGCCATTGATTCAGTGA	-0.0775	-0.396	-0.835	0.948	1.34	1.21	-0.199	0.589	5.23	5.01	-0.487	-0.189	0.0675	0.149	-0.378	0.18	-0.712	1.18	1.36
TCTAGTTGGTCACGGAGGTCCCACACGACGGGTA	-0.177	0.0478	-0.115	0.66	0.739	1.93	3.06	2.25	1.68	2.31	0.993	1.03	0.373	0.138	-0.319	0.243	0.299	1.57	1.32
TCTTGTAGATCGATAGAGGTTAAGAAAGTGCGCT	0.392	-0.317	-0.0814	1.48	-0.159	1.66	2.48	1.93	0.891	0.198	0.295	0.641	0.199	2.67	0.241	1.23	0.262	0.661	0.946
TACCCTAGGTCATTCAGGGGCCAGTATAGAAAGC	4.73	8.12	4.99	3.81	2.52	2.63	0.859	2.15	1.8	3.23	-0.205	0.64	2.57	2.68	0.936	3.65	0.569	4.13	3.8
CGTCAAAGTTCAACTGAGGTAACGTAAAGCACGC	7.32	5.02	2	5.29	5.04	5.58	2.33	4.11	0.26	2.31	0.285	0.242	3.03	5.86	4.5	4.36	1.6	5.41	4.06
TATACAAGGTCAAAGGCCAGAGTACGAATGTCGA	7.51	6.08	4.21	6.24	8.52	7.39	5.48	7.66	2.91	5.15	1.68	2.18	2.34	4.53	0.743	5.37	0.491	5.27	4.35
AGTCAAAGTTCAGGACGACGTAACGTAAAGCACG	3.58	0.954	-0.163	2.98	4.42	4.5	1.87	4	-0.52	1.54	0.437	-0.388	1.53	2.18	0.785	1.86	0.264	3.92	2.77
CGAACTAGGTCATCCAGGTCAGTGAATACATTGA	5.02	1.02	-0.0563	5.17	7.77	6.49	4.46	6.24	8.34	8.34	6.69	1.38	4.66	3.99	7.58	3.63	1.17	4.3	4.14
CCTACTGGGCCATTCAGAGGTCAATGATCATATG	2.47	4.81	0.521	–	2.59	3.02	0.908	2.2	4.08	4.62	0.0847	-0.339	1.92	3.89	0.827	3.93	0.374	3.42	4.28
CCTAGTTGGTCAAGGTCACACCCGCTATAGGTAC	3.45	2.19	1.02	3.85	2.92	3.27	1.13	2.4	2.17	3.67	0.989	0.599	3.09	3.95	2.06	4.02	1.87	4.12	4.39
